esBAF inh: SWI/SNF esBAF complex inhibition. reporter increase, % at 12.5 µM. 2% of 350,000 active. mouse ES cells, Bmi1-luciferase knock-in reporter, 24 h; 100% = twice the neutral-well signal. AID 602393; in the data active means activation above about 40%; inconclusive means no clear call, values can overlap the other calls;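 further: 0% = median of the plate's neutral control wells and 100% = double that signal; a rise in the Bmi1 reporter signal indicates esBAF inhibition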
Vif inh: inhibitors of HIV Vif; HEK293T cells, Vif self-association by quenched fluorescence, imaging, 24 h; inhibition, % at 7.49 µM; 0.35% of 340,000 active; AID 602346; in the data active means inhibition above about 50%, passing the limit was not always enough; inconclusive means no clear call, values can overlap the other calls; inactive means below about 31%
HSF-1 act: increases HSF-1 driven luciferase reporter signal | NIH3T3-HGL HSF-1 luciferase reporter, MG132, 8 h; 100% = twice DMSO control signal | activation, % at 9 µM | 1.7% of 300,000 active;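 active means mean replicate activation of at least 50% with a set share of replicates each reaching 50%; inconclusive means only one of those two conditions met; inactive means mean below 50% and too few replicates reaching it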;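 further: 0% = median of the neutral control wells and 100% = twice that signal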
HSF1 inh: HSF1 inhibition | NIH3T3-HGL HSE-luciferase, MG132-induced, luminescence 8 h; hits give low values | activity change, negative = inhibition, % at 7.5 µM (by protocol) | 0.77% of 300,000 active;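 active means more than half of replicate wells show activity change below -50%, luminescence cut by over half; inconclusive means some wells, but at most half, below -50%; inactive means no replicate well below -50%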;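 further: luciferase reports HSF-1 transcriptional activity via heat shock element; 0% = median of DMSO wells and -100% = zero luminescence signal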
Active calls of the source: *; ? = inconclusive; / = not tested or not shown. Sampled rows, rich in hits. Any-hit rate of the full collection: about 3.4%.

SMILES	esBAF inh	Vif inh	HSF-1 act	HSF1 inh
C[C@@H]1CN([C@@H](C)CO)C(=O)c2cc(Br)cnc2O[C@H]1CN(C)CC1CCCC1	-2	/	/	/
COc1cc(/C=C2\SC(=S)N(Nc3ncc(C(F)(F)F)cc3Cl)C2=O)ccc1O	12	2	72*	66
O=C(Nc1ccc2c(c1)CCC2)c1ccc(Cl)nc1	82*	-6	26	16
N#Cc1ccccc1NC(=O)c1ccc2c(Cl)c3c(nc2c1)CCCC3	80*	6	113*	72
CCCNC(=O)N1[C@@H](CO)[C@H](c2ccccc2)[C@@H]1CNC(C)=O	1	/	/	/
C[C@@H]1CN([C@@H](C)CO)C(=O)c2cc(NS(=O)(=O)c3ccc(Cl)cc3)ccc2O[C@@H](C)CCCCO[C@@H]1CN(C)C(=O)c1ccccc1	-5	/	/	/
CCCCn1cnc2c(SCc3cccc(F)c3)nc(N)nc21	/	-13	/	/
CCn1cc(SCC(=O)N2CCOCC2)c2ccccc21	52*	/	15	10
Clc1cccc(Nc2nc(-c3cccnc3)cs2)c1	78*	-5	20	16
COc1ccc(NC(=O)N(C)C[C@H]2Oc3cc(C#CCN(C)C)ccc3S(=O)(=O)N([C@H](C)CO)C[C@H]2C)cc1	-2	/	/	/
Cc1nn2cc(-c3ccccc3)nc2s1	/	-3	35	8
COc1ccc(C[C@@H]2OC3(C=CC(=O)C=C3)O[C@H]2Cc2ccc(OC)cc2)cc1	-86	69*	/	/
COc1ccc(/C=N/NS(=O)(=O)c2ccc(C)cc2)cc1OC(=O)c1ccccc1	-2	11	/	/
COc1ccc(CNC(=O)C2CC(c3cccc([N+](=O)[O-])c3)=NO2)cc1 (centres undefined)	54*	/	28	8
Cc1ccc(-c2nc3ncccn3c2Nc2ccc3c(c2)OCCO3)o1	30	-14	35	14
O=C(C[C@@H]1CC[C@H]2[C@@H](COC[C@@H](O)CN2C(=O)c2cccnc2)O1)NC1Cc2ccccc2C1	-7	/	/	/
CC[n+]1c(/C=C/c2ccc(OC(C)=O)c(OC)c2)ccc2ccccc21	83*	0	22	9
COC(=O)C1=C(C)N(CCCC(=O)O)C(=O)NC1c1ccc(Br)cc1 (centres undefined)	3	-1	6	0
COCC(=O)Nc1ccc2c(c1)[C@@H]1C[C@@H](CC(=O)NCc3ccc(Cl)cc3)O[C@@H](CO)[C@@H]1O2	2	/	/	/
C[C@@H]1CN([C@H](C)CO)C(=O)c2cc(NC(=O)C3CCCCC3)ccc2O[C@@H]1CN(C)Cc1ccc(Cl)c(Cl)c1	2	/	/	/
COc1ccc(-c2oc3ccccc3c(=O)c2OCC(=O)O)cc1	-3	6	0	0
COc1ccc(C(=O)c2c[nH]cc2-c2ccccc2)cc1	/	3	-69	-57*
O=C1C=C(Nc2ccccc2C(=O)O)c2ccccc2C1=O	-5	-4	93*	64
CCOC(=O)c1cccnc1SCC(=O)Nc1ccc(C)cc1	/	-3	10	4
OC(COc1c(F)cc(Br)cc1F)CN1CCN(c2ccc(F)cc2)CC1 (centres undefined)	-2	2	-90	-87*
SMILES	esBAF inh	Vif inh	HSF-1 act	HSF1 inh
O=C(Nc1ccc(Oc2cccnc2)cc1)c1ccccc1F	60*	-2	22	15
CCCC(=O)Nc1ccc2c(c1)C(=O)N(C)C[C@@H](OC)[C@@H](C)CN(CC1CCCC1)[C@H](C)CO2	-5	/	/	/
Cc1noc(C)c1NC(=O)Nc1cccc2c1O[C@@H](CN(C)Cc1ccc(-c3ccccc3)cc1)[C@@H](C)CN([C@@H](C)CO)C2=O	-5	/	/	/
CCCCNc1c(-c2cccc(-c3ccc(OC)cc3)c2)nc2ccc(C)cn12	12	0	-6	2
Fc1ccc(N/N=C/C=C/c2ccccc2)c(F)c1	51*	9	23	23
COc1cc2c(cc1NC(=O)COc1ccccc1OC)oc1ccccc12	2	1	-18	-17
O=C(C[C@@H]1C=C[C@@H](NC(=O)c2cccc(F)c2)[C@@H](CO)O1)Nc1nccs1	3	/	/	/
COc1ccc(-c2csc(-c3cccs3)n2)c(OC)c1	25	6	61*	24
COc1ccccc1CNC(=O)C[C@H]1C=C[C@@H](NC(=O)CC2CC2)[C@H](CO)O1	-4	/	/	/
O=C(NC(=S)Nc1cccc2cccnc12)c1cccs1	/	2	156*	109

High-throughput results deposited in PubChem by Broad Institute.
